Rows were chosen to be rich in hits. Some 21% of all compounds tested hit in one or more screens of this group.
TDP1 cell CPT: DT40-hTDP1 cell growth loss with CPT | chicken DT40 Tdp1-/-;hTDP1 cells + 20 nM CPT, ATP luminescence, 48 h | actives 12% (n = 420,000) | AID 686979 | Potency, µM (doses to about 46.2 µM), usual class: inhibitors; also: nearly all actives have a fitted effect of over 55% in size
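Cell growth measured by CellTiter-Glo luminescence after a minimum 48 h, 37 C compound exposure with 20 nM CPT in Tdp1-knockout DT40 cells stably expressing hTDP1, seeded 400/well; qHTS titration format.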
IL-1B inflam inh: blocks inflammasome-driven IL-1 beta release | THP-1 LPS/ATP IL-1B secretion, AlphaLISA, 16 h; hits give low values | activity change, % at 57.5 µM | actives 4.7% (n = 360,000) | AID 743279; in the data active = activity change below about -50%; inconclusive = mostly about -30% to -49%
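THP-1 cells pretreated 1 hr with compounds (up to 57.5 uM final), then stimulated with LPS (250 ng/mL final) plus ATP (1.25 mM final); secreted IL-1B measured by AlphaLISA after 16 hr, decreased signal indicating inhibition.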
ELG1 DNA repair: blocks ELG1-dependent DNA repair in HEK293T cells; HEK293T ELG1-luciferase reporter, luminescence, 16 h; DNA damage induced by 5-fluorouridine; Potency, µM (titrated, usually from 46.1 µM), most hits filed as inhibitors; actives 2.3% (n = 330,000); also: nearly all actives have a fitted effect of over 55% in size
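Quantitative HTS, concentration-response format. 2,000 cells/well co-treated with 5-fluorouridine and compound, 16 hr in 5% CO2 at 37 °C; ONE-Glo luminescence read after 30 min.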
Gal4-VP16 FLuc: counter-screen for ROR gamma inhibitors: Gal4-VP16 reporter; Drosophila S2 Gal4-VP16 UAS-luciferase, luminescence, 20 h; actives 3.5% (n = 310,000); Potency, µM (titrated, usually from 53.6 µM), most hits filed as inhibitors;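 also: Gal4-VP16 expression switched on by copper sulfate through the metallothionein promoter; nearly all actives have a fitted effect of over 50% in size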
TDP1 cell noCPT: qHTS for Inhibitors of human tyrosyl-DNA phosphodiesterase 1 (TDP1): qHTS in cells in absence of CPT; Potency, µM (titrated, usually from 46.2 µM), hits mostly inhibitors; actives 15% (n = 420,000); DT40 Tdp1-/- hTDP1 cells, no CPT, ATP luminescence, 48 h; also: nearly all actives have a fitted effect of over 55% in size
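Growth of hTDP1-complemented DT40 Tdp1-knockout cells is measured by ATP luminescence after at least 48 hr compound exposure at 37 °C, with DMSO substituting for the 20 nM CPT used in the parallel screen.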
RORg inh: blocks mouse ROR gamma transcriptional activity; P51450; Drosophila S2 Gal4-RORgamma UAS-luciferase reporter, 20 h; Potency, µM (series often up to 53.6 µM), hits mostly inhibitors; actives 5.4% (n = 310,000); also: nearly all actives have a fitted effect of over 60% in size
Target sequence (P51450 whole entry, looked up, the tested form may be a part): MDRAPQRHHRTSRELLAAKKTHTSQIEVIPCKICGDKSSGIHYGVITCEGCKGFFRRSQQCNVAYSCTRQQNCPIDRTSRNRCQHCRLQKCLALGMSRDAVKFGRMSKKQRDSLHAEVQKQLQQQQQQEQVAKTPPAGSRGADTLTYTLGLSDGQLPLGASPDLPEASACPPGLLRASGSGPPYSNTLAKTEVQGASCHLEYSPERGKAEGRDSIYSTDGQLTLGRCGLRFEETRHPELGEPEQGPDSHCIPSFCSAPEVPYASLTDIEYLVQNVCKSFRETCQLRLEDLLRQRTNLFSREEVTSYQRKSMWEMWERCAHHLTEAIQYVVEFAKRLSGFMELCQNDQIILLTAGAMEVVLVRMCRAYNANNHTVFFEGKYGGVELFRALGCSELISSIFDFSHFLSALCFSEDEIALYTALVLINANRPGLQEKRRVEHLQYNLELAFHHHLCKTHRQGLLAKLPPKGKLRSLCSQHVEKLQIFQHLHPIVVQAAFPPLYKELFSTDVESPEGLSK
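Compounds are pin-transferred onto Drosophila Schneider cells expressing a copper-inducible Gal4–ROR gamma transactivation domain fusion. After 1 hr, copper sulfate is added to 700 uM final; luciferase is read 20 hr later.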
Of the large screens only hits and unclear results are named; the others gave an inactive call. Unless noted, calls follow the shape of the dose curve; as a rule, active = well fitted curve in the direction sought with a large enough effect; inconclusive = small, poorly fitted or top-dose-only effect, or another doubt; inactive = no such curve, though single readings can be large; an effect the other way counts as inactive or inconclusive.

CN(C)/C=N/C(=S)Nc1ccccc1	ELG1 DNA repair inconclusive, RORg inh 16µM
CO[C@@H]1CN(C)C(=O)c2ccc(NC(=O)C3CCCC3)cc2OC[C@@H](C)N(Cc2ccc(F)cc2)C[C@H]1C	TDP1 cell CPT inconclusive, TDP1 cell noCPT inconclusive (no result: ELG1 DNA repair, Gal4-VP16 FLuc, RORg inh)
COc1ccc(-c2cc(C(F)(F)F)c(C#N)c(SCC(=O)Nc3ccc(F)cc3)n2)cc1	none (no result: IL-1B inflam inh, ELG1 DNA repair, Gal4-VP16 FLuc, RORg inh)
O=C(Cc1cccs1)NNC(=S)NCc1ccco1	RORg inh 14.1µM
CCOc1ccc(C(=O)Nc2ccc(NC(=O)c3ccccc3)c(C)c2)cc1[N+](=O)[O-]	TDP1 cell noCPT inconclusive
COc1ccccc1NS(=O)(=O)c1cc(NC(=O)C2CCC2)ccc1N1CCCCC1	TDP1 cell CPT inconclusive, TDP1 cell noCPT inconclusive
CSc1ccccc1OCc1cc(C(=O)NCCc2nc(C)cc(C)n2)no1	TDP1 cell CPT inconclusive, TDP1 cell noCPT inconclusive
CCOC(=O)[C@]12CCCC=C1N(CCC1=CCCCC1)C(=O)[C@H](CC(=O)N1CCN(C(=O)C3CC3)CC1)C2	TDP1 cell CPT inconclusive, TDP1 cell noCPT inconclusive (no result: ELG1 DNA repair, Gal4-VP16 FLuc, RORg inh)
c1ccc(-c2nc(-c3cccnc3)n[nH]2)cc1	ELG1 DNA repair inconclusive (no result: TDP1 cell CPT, IL-1B inflam inh, TDP1 cell noCPT)
COc1ccc(S(=O)(=O)N2CCN(Cc3nc4ccc(C)cc4o3)CC2)cc1OC	TDP1 cell CPT inconclusive (no result: IL-1B inflam inh, ELG1 DNA repair, Gal4-VP16 FLuc, RORg inh)
Cc1ccc(Nc2nc(N)nc(CN3CCN(c4ccccc4F)CC3)n2)cc1	TDP1 cell CPT inconclusive, ELG1 DNA repair inconclusive, TDP1 cell noCPT inconclusive, RORg inh 11µM
CCc1ccc(S(=O)(=O)Nc2nnc(N)s2)cc1	none
CN(Cc1ccco1)c1nc(-c2cccc(C#N)c2)nc2ccccc12	TDP1 cell CPT inconclusive, TDP1 cell noCPT inconclusive (no result: IL-1B inflam inh, ELG1 DNA repair)
C[C@@H]1C[C@H]2[C@@H]3C[C@H](F)C4=CC(=O)C(Cl)=C[C@]4(C)[C@@]3(F)[C@@H](O)C[C@]2(C)[C@@]1(O)C(=O)CO	TDP1 cell CPT inconclusive, TDP1 cell noCPT 16.8µM (no result: IL-1B inflam inh, ELG1 DNA repair)
COc1cc(C=O)ccc1Oc1nc(Nc2ccc(F)cc2F)nc(N2CCOCC2)n1	TDP1 cell CPT inconclusive, IL-1B inflam inh -56, ELG1 DNA repair inconclusive, TDP1 cell noCPT inconclusive
O=C(NCCN1C(=O)S/C(=C\c2ccccc2F)C1=O)C1=COCCO1	TDP1 cell CPT inconclusive, TDP1 cell noCPT 2.9µM (no result: Gal4-VP16 FLuc, RORg inh)
COc1ccc(C(=O)Nc2nc(CC(=O)NCc3ccc(F)cc3)cs2)cc1	TDP1 cell CPT inconclusive, ELG1 DNA repair inconclusive, TDP1 cell noCPT inconclusive (no result: Gal4-VP16 FLuc, RORg inh)
Cn1c(=O)c(/C=C/c2ccccc2)nc2ccccc21	TDP1 cell CPT inconclusive, ELG1 DNA repair inconclusive, TDP1 cell noCPT 16µM, RORg inh inconclusive
S=C1NC2(CCCCC2)Nc2ccccc21	TDP1 cell CPT inconclusive, Gal4-VP16 FLuc inconclusive, TDP1 cell noCPT inconclusive, RORg inh 7.1µM
c1cc(-c2ccc(CN3CCOCC3)cc2)n2ccnc2c1	none (no result: ELG1 DNA repair, Gal4-VP16 FLuc, RORg inh)
COc1cc(CC(=O)Nc2ccc(Cl)c(C(F)(F)F)c2)cc(OC)c1OC	TDP1 cell CPT inconclusive, ELG1 DNA repair inconclusive, TDP1 cell noCPT inconclusive, RORg inh inconclusive
COc1cccc(C2=NOC(C(=O)NCc3cccnc3)C2)c1 (stereo not given)	TDP1 cell noCPT inconclusive
COCCn1c(=O)c(C)nc2cnc(Oc3cccc(Cl)c3)nc21	none (no result: IL-1B inflam inh, ELG1 DNA repair)
Cc1cc(C)nc(NN2C(=O)/C(=C/c3ccc(O)cc3)SC2=S)n1	TDP1 cell CPT inconclusive, TDP1 cell noCPT inconclusive
O=C(CN1CCN(c2ccccn2)CC1)Nc1cc(C(F)(F)F)ccc1Cl	TDP1 cell CPT inconclusive, ELG1 DNA repair inconclusive, TDP1 cell noCPT 18µM
O=S(=O)(c1ccccc1)c1nnn2c1nc(NCc1ccccc1)c1cc(Cl)ccc12	TDP1 cell CPT 18µM, TDP1 cell noCPT inconclusive (no result: IL-1B inflam inh, ELG1 DNA repair, Gal4-VP16 FLuc, RORg inh)
Cc1csc2nc(CSc3ccc(Cl)cc3)cn12	TDP1 cell CPT inconclusive, IL-1B inflam inh -90.9, ELG1 DNA repair inconclusive, TDP1 cell noCPT 23.1µM

Screens as filed in PubChem BioAssay.
